We go through 40 compounds from PubChem BioAssay.

Active and inactive are the calls of the source. No stated cut-off is given here; in the data, active means inhibition above about 31%; inactive means the rest.

One experiment can be described thus: MRP1 drug-resistance reversers in H69AR cells – cell-based, doxorubicin co-treatment, pilot screen (AID 601). The settings on record: H69AR cells, CellTiter-Glo, 72 h; compound alone cytotoxicity; at 10 µM. In general terms: Cellular ATP, detected with luciferase, serves as a proxy for viable cell number.
For orientation: viability means a read-out of living cells in per cent, often relative to untreated cells. As for `CCC1CCCCN1c1nc(-c2ccncc2)nc2ccccc12` (stereo not given), the viability came to 14.5%.
In the case of `Cc1nc(NC(=O)c2ccccc2)sc1-c1csc(NCc2ccco2)n1`, the viability is 20.2%.
`COc1ccc(OCCN2C(=O)NC(C)(c3ccc(C)cc3)C2=O)cc1` (stereo not given): the viability amounted to 91.1%.
As for `Cc1cc(S(=O)(=O)N2CCN(c3ncccn3)CC2)ccc1-n1cnnn1`, the viability was 97.1%.
Turning to `O=C(NCC(=O)N(c1cccnc1)C(C(=O)NC1CCCCC1)c1cccnc1)c1ccco1` (stereo not given), the viability was 109%.
For `CCOC(=O)Nc1nnc(-c2ccccc2OC)s1`, the viability was 93.9%.
Regarding `CCc1nnc(SCc2cn3c(C)cc(C)nc3n2)n1N`, the viability turned out to be 108%.
For the compound `CCOc1cc(/C=N/n2cnnc2)cc(Br)c1O`, the viability is 83.3%.
Regarding `COc1ccc(Nc2nc(Nc3ccc(OC)cc3)nc(-n3[nH]c(=O)c(C)c3C)n2)cc1`, the viability worked out at 12.1%.
On the same count and under the same terms, the same measure for `CC(O)c1cc2c(cc1NC(=O)c1cnn3c1NC(c1ccco1)CC3C(F)(F)F)OCO2` (stereo not given): 86.3%; for `CC(C)n1nc(C(=O)Nc2nc3ccc(S(C)(=O)=O)cc3s2)c2ccccc2c1=O`: 67.8%; for `CC(CC(=O)NCc1ccccc1)C1CCCO1` (stereo not given): 93.4%.
For the compound `CCCCn1cnc2c(c1=O)c1nc3ccccc3nc1n2Cc1ccc2c(c1)OCO2`, the viability worked out at 68.9%.
On to `COc1ccc(-n2nnnc2SCC(=O)c2ccc(O)c(O)c2)cc1`, for which the viability turned out to be 34.7%.
The same measure, in the same setting: the same measure for `CCN(CC)CCn1c(OC)cc(=O)[nH]c1=O`: 101%; for `O=C(c1ccco1)N1CCN(c2nc(C(F)(F)F)nc3c2nnn3Cc2ccccc2)CC1`: 73.3%; for `O=C(O)c1ccc(NC(=O)c2cccs2)cc1`: 92.5%.
With `NS(=O)(=O)c1cc2c(cc1C(F)(F)F)NCNS2(=O)=O`, the viability stood at 109%.
The same measure, in the same setting: the value for `Cc1ccc(CCNC(=O)C2CCC(=O)N2C2CCCC2)cc1` (stereo not given) was 94.9%.
Turning to `COc1cccc(NS(=O)(=O)c2ccc3[nH]cc(C(=O)NC4CC4)c(=O)c3c2)c1`, the viability stood at 70.1%.
As for `CCn1cc(C(=O)O)c(=O)c2ccc(C)nc21`, the viability worked out at 101%.
Still for that read-out and setting: the same measure for `Cc1nc2ccc(S(=O)(=O)NCC(=O)N3CCc4ccccc4C3)cc2s1`: 93.5%; for `c1coc(CN2CN=C(Nc3nc4ccccc4s3)NC2)c1`: 96.4%; for `COc1cc(NS(=O)(=O)c2ccc(N)cc2)nc(OC)n1`: 100%.
On to `Cc1ccc2nc3c(cc(C(=O)NCC4CCCO4)n3C)c(=O)n2c1` (stereo not given), for which the viability turned out to be 94.9%.
Same read-out and setting: the same measure for `COc1ccc2c(c1)c(CC(=O)OCC(=O)O)c(C)n2C(=O)c1ccc(Cl)cc1`: 96.2%; for `CCCn1cnc2c(cnn2-c2ccc(F)cc2)c1=O`: 98.8%; for `CCN(CCO)C(=O)CC(c1ccccc1)c1cc(Br)ccc1O` (stereo not given): 93.8%.
On to `COc1cc2c(cc1OC)C(/C(C#N)=N\O)=NC(C)(C)C2`, for which the viability turned out to be 100%.
Turning to `O=C(O)COc1cccc(NC(=O)C2CCCO2)c1` (stereo not given), the viability came out at 93.3%.
Consider `CN1CCN(C(=O)c2ccc3c(=O)n(CCc4ccccc4)c(=S)[nH]c3c2)CC1`, for which the viability was found to be 81.6%.
As for `CN(CCNC(=O)c1ccc(N2CCCC2=O)cc1)CCc1ccccc1`, the viability is 101%.
`COc1cccc(OCC(=O)Nc2ccccc2C(N)=O)c1`: the viability amounted to 97%.
On to `CN1CC=C2C(C#N)=C(N)C(C#N)(C#N)C(c3cccc(Cl)c3Cl)C2C1` (stereo not given), for which the viability turned out to be 61.1%.
Still for that read-out and setting: the same measure for `Cn1c(C(=O)OC(C(=O)NC2CCCC2)c2cccnc2)cc2sccc21` (stereo not given): 89.1%; for `Cc1ccc(NC(=O)COC(=O)c2ccn(C)n2)cc1`: 87.2%.
Same read-out and setting: the value for `FC(F)(F)c1ccc(Sc2nnc(-c3cccs3)n2CC2CCCO2)nc1` (stereo not given) was 94.5%; that for `COc1ccc(-n2c(SCC(=O)N3CCCCC3C)nnc2-c2cccnc2)cc1` (stereo not given) was 102%.
On to `CCOC(=O)c1ccc(N(CC(=O)NC2CCCC2)C(=O)CNC(=O)c2ccco2)cc1`, for which the viability stood at 93.9%.
Still for that read-out and setting: the value for `COC(=O)c1ccccc1NC(=O)C1CCN(S(=O)(=O)c2cc(C)ccc2OC)CC1` was 79.1%.

A further experiment is described as follows: yeast transport mutant growth inhibition pilot in 384-well plates, post-Golgi transport modulator project (AID 636). The settings on record: absorbance 615 nm, about 18 h, stronger effect = higher value.
In general, inhibition refers to the change of the read-out against control, counted positive when it falls. For `CCC1CCCCN1c1nc(-c2ccncc2)nc2ccccc12` (stereo not given), the inhibition was -0.79% (inactive).
As to `Cc1nc(NC(=O)c2ccccc2)sc1-c1csc(NCc2ccco2)n1`, the inhibition is 34.6% (active).
Turning to `COc1ccc(OCCN2C(=O)NC(C)(c3ccc(C)cc3)C2=O)cc1` (stereo not given), the inhibition is 3.15% (inactive).
For `Cc1cc(S(=O)(=O)N2CCN(c3ncccn3)CC2)ccc1-n1cnnn1`, the inhibition is -2.8% (inactive).
Regarding `O=C(NCC(=O)N(c1cccnc1)C(C(=O)NC1CCCCC1)c1cccnc1)c1ccco1` (stereo not given), the inhibition is -3.07% (inactive).
With `CCOC(=O)Nc1nnc(-c2ccccc2OC)s1`, the inhibition was -0.14% (inactive).
On the same count and under the same terms, the value for `CCc1nnc(SCc2cn3c(C)cc(C)nc3n2)n1N` was -1.89% (inactive).
Same read-out and setting: the value for `CCOc1cc(/C=N/n2cnnc2)cc(Br)c1O` was -2.37% (inactive).
On to `COc1ccc(Nc2nc(Nc3ccc(OC)cc3)nc(-n3[nH]c(=O)c(C)c3C)n2)cc1`, for which the inhibition is -4.32% (inactive).
Take `CC(O)c1cc2c(cc1NC(=O)c1cnn3c1NC(c1ccco1)CC3C(F)(F)F)OCO2` (stereo not given): the inhibition was 0.65% (inactive).
As to `CC(C)n1nc(C(=O)Nc2nc3ccc(S(C)(=O)=O)cc3s2)c2ccccc2c1=O`, the inhibition is -4.86% (inactive).
On the same count and under the same terms, the same measure for `CC(CC(=O)NCc1ccccc1)C1CCCO1` (stereo not given): -2.21% (inactive); for `CCCCn1cnc2c(c1=O)c1nc3ccccc3nc1n2Cc1ccc2c(c1)OCO2`: -5.14% (inactive); for `COc1ccc(-n2nnnc2SCC(=O)c2ccc(O)c(O)c2)cc1`: -5.89% (inactive).
The same measure, in the same setting: the value for `CCN(CC)CCn1c(OC)cc(=O)[nH]c1=O` was -10% (inactive).
For the compound `O=C(c1ccco1)N1CCN(c2nc(C(F)(F)F)nc3c2nnn3Cc2ccccc2)CC1`, the inhibition was -9.45% (inactive).
On to `O=C(O)c1ccc(NC(=O)c2cccs2)cc1`, for which the inhibition is -5.73% (inactive).
In the case of `NS(=O)(=O)c1cc2c(cc1C(F)(F)F)NCNS2(=O)=O`, the inhibition was 1.17% (inactive).
Take `Cc1ccc(CCNC(=O)C2CCC(=O)N2C2CCCC2)cc1` (stereo not given): the inhibition was -2.08% (inactive).
On to `COc1cccc(NS(=O)(=O)c2ccc3[nH]cc(C(=O)NC4CC4)c(=O)c3c2)c1`, for which the inhibition was -1.04% (inactive).
As to `CCn1cc(C(=O)O)c(=O)c2ccc(C)nc21`, the inhibition was -0.78% (inactive).
Regarding `Cc1nc2ccc(S(=O)(=O)NCC(=O)N3CCc4ccccc4C3)cc2s1`, the inhibition was 2.47% (inactive).
In the case of `c1coc(CN2CN=C(Nc3nc4ccccc4s3)NC2)c1`, the inhibition was -2.3% (inactive).
Take `COc1cc(NS(=O)(=O)c2ccc(N)cc2)nc(OC)n1`: the inhibition was 1.43% (inactive).
Turning to `Cc1ccc2nc3c(cc(C(=O)NCC4CCCO4)n3C)c(=O)n2c1` (stereo not given), the inhibition is -0.96% (inactive).
On the same count and under the same terms, the same measure for `COc1ccc2c(c1)c(CC(=O)OCC(=O)O)c(C)n2C(=O)c1ccc(Cl)cc1`: -5.06% (inactive); for `CCCn1cnc2c(cnn2-c2ccc(F)cc2)c1=O`: -0.78% (inactive).
Consider `CCN(CCO)C(=O)CC(c1ccccc1)c1cc(Br)ccc1O` (stereo not given), for which the inhibition was -2.3% (inactive).
The same measure, in the same setting: the value for `COc1cc2c(cc1OC)C(/C(C#N)=N\O)=NC(C)(C)C2` was -8.77% (inactive).
Regarding `O=C(O)COc1cccc(NC(=O)C2CCCO2)c1` (stereo not given), the inhibition was 0.14% (inactive).
On the same count and under the same terms, the same measure for `CN1CCN(C(=O)c2ccc3c(=O)n(CCc4ccccc4)c(=S)[nH]c3c2)CC1`: -1.95% (inactive).
`CN(CCNC(=O)c1ccc(N2CCCC2=O)cc1)CCc1ccccc1`: the inhibition was -7.95% (inactive).
As for `COc1cccc(OCC(=O)Nc2ccccc2C(N)=O)c1`, the inhibition was -1.51% (inactive).
`CN1CC=C2C(C#N)=C(N)C(C#N)(C#N)C(c3cccc(Cl)c3Cl)C2C1` (stereo not given): the inhibition is -4.67% (inactive).
Turning to `Cn1c(C(=O)OC(C(=O)NC2CCCC2)c2cccnc2)cc2sccc21` (stereo not given), the inhibition is -4.38% (inactive).
Turning to `Cc1ccc(NC(=O)COC(=O)c2ccn(C)n2)cc1`, the inhibition is -2.74% (inactive).
In the case of `FC(F)(F)c1ccc(Sc2nnc(-c3cccs3)n2CC2CCCO2)nc1` (stereo not given), the inhibition is -8.22% (inactive).
The same measure, in the same setting: the same measure for `COc1ccc(-n2c(SCC(=O)N3CCCCC3C)nnc2-c2cccnc2)cc1` (stereo not given): -5.54% (inactive); for `CCOC(=O)c1ccc(N(CC(=O)NC2CCCC2)C(=O)CNC(=O)c2ccco2)cc1`: 0.13% (inactive); for `COC(=O)c1ccccc1NC(=O)C1CCN(S(=O)(=O)c2cc(C)ccc2OC)CC1`: -11.1% (inactive).
